Common to all, as to experiment: NCI-60 one-dose screen, 48 h (100 = growth as untreated, 0 = no growth, -100 = all killed)
One experiment deals with K-562 leukemia. The following applies: 10 µM unless noted.
The subject of another experiment is MALME-3M melanoma. As to conditions: 10 µM unless noted.
The next experiment has as its system MDA-MB-231 breast. As to conditions: 10 µM unless noted.
The subject of the next experiment is RXF 393 renal. As to conditions: 10 µM unless noted.
Another experiment has as its system SF-268 CNS. As to conditions: 10 µM unless noted.
The next experiment has as its system SF-295 CNS. As to conditions: 10 µM unless noted.
The subject of another experiment is SF-539 CNS. The following applies: 10 µM unless noted.
The test system of the next experiment is UACC-257 melanoma. The following applies: 10 µM unless noted.
For a further experiment, the system named is HCT-15 colon. As to conditions: 10 µM unless noted.
In the next experiment the test system is HT29 colon. As to conditions: 10 µM unless noted.
The next experiment deals with SNB-75 CNS. As to conditions: 10 µM unless noted.
The test system of another experiment is SNB-19 CNS. As to conditions: 10 µM unless noted.
A further experiment concerns U251 CNS. The following applies: 10 µM unless noted.
A further experiment deals with SK-MEL-5 melanoma. The following applies: 10 µM unless noted.
The subject of a further experiment is UACC-62 melanoma. As to conditions: 10 µM unless noted.
The subject of a further experiment is LOX IMVI melanoma. The following applies: 10 µM unless noted.
For the next experiment, the system named is SK-MEL-28 melanoma. The following applies: 10 µM.
The next experiment deals with SK-MEL-2 melanoma. As to conditions: 10 µM unless noted.
Another experiment concerns M14 melanoma. As to conditions: 10 µM unless noted.
A further experiment concerns PC-3 prostate. The following applies: 10 µM unless noted.

Compounds without any hit were thinned out: in the full panel of roughly 83,000, 20% have a hit.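 96-well plates, one dose, 48 hours. Percent growth reported; active if below 10.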 Unmarked numbers belong to inactive results. Active and inactive are the calls of the source.

On to `O=C(Nc1ncc(Cc2cccc(C(F)(F)F)c2)s1)C1COc2ccccc2O1` (stereo unspecified), for which the growth is 63.3% with K-562 leukemia; 71.8% in the experiment with MALME-3M melanoma; 95.1% in the experiment on MDA-MB-231 breast; 79% in the experiment on RXF 393 renal; 87.6% with SF-268 CNS; 86.4% in the experiment on SF-295 CNS. Besides, the growth in the experiment with SF-539 CNS is 95.8%; in the experiment on UACC-257 melanoma it was 88.1%; with HCT-15 colon, 72%; in the experiment with HT29 colon it was 84.9%; in the experiment on SNB-75 CNS it was 83.3%; in the experiment on SNB-19 CNS, 89.9%. In addition, the growth in the experiment on U251 CNS was 83.8%; with SK-MEL-5 melanoma, 89.8%; in the experiment on UACC-62 melanoma, 65.3%; with LOX IMVI melanoma, 94.8%; with SK-MEL-28 melanoma, 87.5%; in the experiment on SK-MEL-2 melanoma, 88%.

In the case of `CC(C)(C)c1ccc(C2CC(=O)C3=C(C2)Nc2ccccc2N(C(=O)c2ccccc2Cl)C3c2ccc(F)cc2)cc1` (stereo unspecified), the growth in the experiment on K-562 leukemia is 10.1%; in the experiment on MALME-3M melanoma it was -85% (active); in the experiment with MDA-MB-231 breast it was 15.7%; in the experiment on RXF 393 renal it was -3.26% (active); in the experiment on SF-268 CNS it was 10.3%; with SF-539 CNS it was 8.74% (active). In addition, the growth is -34.1% (active) in the experiment with UACC-257 melanoma; 5.11% (active) with M14 melanoma; 19.3% with HCT-15 colon; -9.44% (active) with HT29 colon; 66.4% in the experiment with SNB-75 CNS; 9.35% (active) with SNB-19 CNS. For the same compound, the growth was 3.98% (active) in the experiment on U251 CNS; 8.88% (active) in the experiment on PC-3 prostate; -97.5% (active) in the experiment on SK-MEL-5 melanoma; -53.8% (active) in the experiment on UACC-62 melanoma; -11.8% (active) in the experiment on LOX IMVI melanoma; 38.6% with SK-MEL-28 melanoma. The growth in the experiment on SK-MEL-2 melanoma is -11.5% (active).

As for `O=S(=O)(c1ccccc1)n1cc2c(c1-c1ccccc1)CCc1sc(Nc3ccccc3)nc1-2`, the growth in the experiment with K-562 leukemia is 63.7%; in the experiment with MALME-3M melanoma, 105%; in the experiment with MDA-MB-231 breast, 79.4%; in the experiment with RXF 393 renal it was 87%; in the experiment on SF-268 CNS, 86.7%; in the experiment on SF-539 CNS, 106%. Also, the growth in the experiment with UACC-257 melanoma was 96.5%; in the experiment on M14 melanoma, 87.8%; in the experiment with HCT-15 colon, 83.8%; with HT29 colon it was 93%; with SNB-75 CNS, 93%; in the experiment with SNB-19 CNS, 95.2%. The growth was 78.5% with U251 CNS; 69.8% in the experiment on PC-3 prostate; 88.3% in the experiment on SK-MEL-5 melanoma; 78.4% in the experiment with UACC-62 melanoma; 77.8% in the experiment on LOX IMVI melanoma; 106% in the experiment on SK-MEL-28 melanoma. In addition, in the experiment on SK-MEL-2 melanoma, the growth was 93.4%.

Take `COc1cc(OC)cc(N2C(=O)N(Cc3ccc(C(C)(C)C)cc3)c3ccccc3S2(=O)=O)c1`: the growth is 33.3% in the experiment on K-562 leukemia; 64% in the experiment on MALME-3M melanoma; 77.4% with MDA-MB-231 breast; 60.2% with RXF 393 renal; 89% in the experiment on SF-268 CNS; 87.2% in the experiment with SF-539 CNS. The growth with UACC-257 melanoma was 105%; in the experiment with M14 melanoma it was 85.2%; in the experiment with HCT-15 colon, 67.9%; in the experiment with HT29 colon it was 93.7%; in the experiment on SNB-75 CNS it was 73.9%; in the experiment on SNB-19 CNS it was 94.7%. Also, the growth in the experiment with U251 CNS is 95.9%; in the experiment with PC-3 prostate it was 84.4%; in the experiment with SK-MEL-5 melanoma, 85.8%; with UACC-62 melanoma, 90.6%; with LOX IMVI melanoma it was 85.1%; in the experiment on SK-MEL-28 melanoma it was 91.9%. Besides, in the experiment with SK-MEL-2 melanoma, the growth was 88.5%.

On to `CCOC(=O)c1cc2c(n1Cc1cc(OC)c(OC)c(OC)c1)-c1oncc1CCC2`, for which the growth in the experiment with K-562 leukemia is 6.98% (active); in the experiment on MALME-3M melanoma, 43.9%; in the experiment with MDA-MB-231 breast, 12.3%; in the experiment with RXF 393 renal it was 26.9%; in the experiment with SF-268 CNS it was 46.1%; in the experiment with SF-539 CNS it was -7.45% (active). The growth with UACC-257 melanoma is 70.7%; in the experiment on M14 melanoma it was 18%; in the experiment with HCT-15 colon, 16.9%; with HT29 colon, 4.59% (active); with SNB-75 CNS, 20.2%; in the experiment on SNB-19 CNS, 72.1%. The growth in the experiment with U251 CNS was 25.3%; with PC-3 prostate it was 37%; in the experiment on SK-MEL-5 melanoma, 8.95% (active); with UACC-62 melanoma, 25.5%; in the experiment on LOX IMVI melanoma, 27%; in the experiment with SK-MEL-28 melanoma, 41.1%. Moreover, the growth in the experiment with SK-MEL-2 melanoma is 54%.

For `O=c1oc2ccc(I)cc2c(=O)n1-c1ccc(F)cc1F`, the growth in the experiment with K-562 leukemia is 7.26% (active); with MALME-3M melanoma, -21% (active); in the experiment on MDA-MB-231 breast, 33.3%; in the experiment with RXF 393 renal, 11.1%; in the experiment with SF-268 CNS it was 9.2% (active); in the experiment on SF-295 CNS it was 3.91% (active). The growth is 13.7% in the experiment with SF-539 CNS; -4.46% (active) with UACC-257 melanoma; 15.6% with HCT-15 colon; 107% in the experiment with HT29 colon; 14.7% with SNB-19 CNS; 8.66% (active) with U251 CNS. Besides, the growth with PC-3 prostate is 3.58% (active); in the experiment with UACC-62 melanoma, 0.781% (active); in the experiment on LOX IMVI melanoma, 11.4%; with SK-MEL-28 melanoma it was 18.9%; with SK-MEL-2 melanoma, -17.3% (active).

On to `O=C(COc1cc(O)c2c(=O)cc(-c3ccccc3)oc2c1)Nc1ccccc1C(F)(F)F`, for which the growth was 49.2% in the experiment on K-562 leukemia; 54.3% in the experiment on MALME-3M melanoma; 9.62% (active) in the experiment with MDA-MB-231 breast; 63.4% in the experiment on RXF 393 renal; 63.5% with SF-268 CNS; 34.6% in the experiment on SF-295 CNS. Besides, the growth is 35.2% in the experiment with SF-539 CNS; 73.4% in the experiment with UACC-257 melanoma; 53.4% in the experiment on HCT-15 colon; 70.6% in the experiment with HT29 colon; -4.06% (active) in the experiment with SNB-75 CNS; 45.2% in the experiment on SNB-19 CNS. Besides, the growth in the experiment with U251 CNS is 4.09% (active); in the experiment with PC-3 prostate, 64.6%; in the experiment on UACC-62 melanoma, 77.5%; in the experiment on LOX IMVI melanoma, 52%; in the experiment on SK-MEL-28 melanoma, 79.1%; in the experiment with SK-MEL-2 melanoma, 92%.

Turning to `O=C(CSc1ncccc1C(=O)O)Nc1ccc(Oc2ccccc2)cc1`, the growth is 94.4% in the experiment on K-562 leukemia; 99.3% in the experiment with MALME-3M melanoma; 124% in the experiment on MDA-MB-231 breast; 107% in the experiment with RXF 393 renal; 105% in the experiment with SF-268 CNS; 106% in the experiment on SF-539 CNS. Also, the growth was 100% in the experiment on UACC-257 melanoma; 98.7% with M14 melanoma; 104% in the experiment with HCT-15 colon; 115% with HT29 colon; 88.3% with SNB-75 CNS; 106% in the experiment on SNB-19 CNS. Besides, the growth in the experiment with PC-3 prostate was 99.8%; with UACC-62 melanoma, 116%; in the experiment on LOX IMVI melanoma, 92.1%; in the experiment with SK-MEL-28 melanoma it was 105%; with SK-MEL-2 melanoma, 106%.

The values are drawn from PubChem BioAssay (NCI).
